Experimental data published in paper PMC11006913.
Residue numbers refer to the chain shown, from its start.

How the values were obtained:
Test in all cases: PBM; 200 nM protein, PBS
Conditions in all cases: dsDNA, one strand shown
SIX6 [1] = biological target: T1, SIX6 (Homo sapiens, UniProt O95475 114-200, L167I)
T1 sequence: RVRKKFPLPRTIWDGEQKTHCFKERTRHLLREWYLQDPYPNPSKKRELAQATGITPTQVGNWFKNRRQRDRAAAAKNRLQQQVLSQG

SIX6 [2] = biological target: T2, SIX6 (Homo sapiens, UniProt O95475 114-200, L143V)
T2 sequence: T1 sequence with L30V, I54L

SIX6 [3] = biological target: T3, SIX6 (Homo sapiens, UniProt O95475 114-200, H141N)
T3 sequence: T1 sequence with H28N, I54L

SIX6 [4] = biological target: T4, SIX6 (Homo sapiens, UniProt O95475 114-200, T165P)
T4 sequence: T1 sequence with T52P, I54L

SIX6 [5] = biological target: T5, SIX6 (Homo sapiens, UniProt O95475 114-200, L167M)
T5 sequence: T1 sequence with I54M

SIX6 [6] = biological target: T6, SIX6 (Homo sapiens, UniProt O95475 114-200, L143M)
T6 sequence: T1 sequence with L30M, I54L

SIX6 [7] = biological target: T7, SIX6 (Homo sapiens, UniProt O95475 114-200, L143I)
T7 sequence: T1 sequence with L30I, I54L

SIX6 [8] = biological target: T8, SIX6 (Homo sapiens, UniProt O95475 114-200, T165G)
T8 sequence: T1 sequence with T52G, I54L

SIX6 [9] = biological target: T9, SIX6 (Homo sapiens, UniProt O95475 114-200, T139Q)
T9 sequence: T1 sequence with T26Q, I54L

SIX6 [10] = biological target: T10, SIX6 (Homo sapiens, UniProt O95475 114-200, T165A)
T10 sequence: T1 sequence with T52A, I54L

SIX6 [11] = biological target: T11, SIX6 (Homo sapiens, UniProt O95475 114-200, L167V)
T11 sequence: T1 sequence with I54V

SIX6 [12] = biological target: T12, SIX6 (Homo sapiens, UniProt O95475 114-200)
T12 sequence: T1 sequence with I54L

SIX6 [13] = biological target: T13, SIX6 (Homo sapiens, UniProt O95475 114-200, T165I)
T13 sequence: T1 sequence with T52I, I54L

HOXC9 = HOXC9 (Homo sapiens, UniProt P31274 178-260, R222W)
HOXC9, sequence (P31274 178-260 R222W): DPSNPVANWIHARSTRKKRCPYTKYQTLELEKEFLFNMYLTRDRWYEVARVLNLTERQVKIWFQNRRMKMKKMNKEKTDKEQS

Row | Sequence | binding signal (SIX6 [1]) | binding signal (SIX6 [2]) | binding signal (SIX6 [3]) | binding signal (SIX6 [4]) | binding signal (SIX6 [5]) | binding signal (SIX6 [6]) | binding signal (SIX6 [7]) | binding signal (SIX6 [8]) | binding signal (SIX6 [9]) | binding signal (SIX6 [10]) | binding signal (SIX6 [11]) | binding signal (SIX6 [12]) | binding signal (SIX6 [13]) | binding signal (HOXC9)
1 | GGGGGGAC | 8.99 upbm affinity estimate (log intensity, higher = more binding, comparable within an allelic series) | 8.81 upbm affinity estimate (log intensity, higher = more binding, comparable within an allelic series) | 8.96 upbm affinity estimate (log intensity, higher = more binding, comparable within an allelic series) | 8.71 upbm affinity estimate (log intensity, higher = more binding, comparable within an allelic series) | 8.97 upbm affinity estimate (log intensity, higher = more binding, comparable within an allelic series) | 8.91 upbm affinity estimate (log intensity, higher = more binding, comparable within an allelic series) | 8.72 upbm affinity estimate (log intensity, higher = more binding, comparable within an allelic series) | 8.92 upbm affinity estimate (log intensity, higher = more binding, comparable within an allelic series) | 8.93 upbm affinity estimate (log intensity, higher = more binding, comparable within an allelic series) | 9 upbm affinity estimate (log intensity, higher = more binding, comparable within an allelic series) | 8.74 upbm affinity estimate (log intensity, higher = more binding, comparable within an allelic series) | 8.93 upbm affinity estimate (log intensity, higher = more binding, comparable within an allelic series) | 8.96 upbm affinity estimate (log intensity, higher = more binding, comparable within an allelic series) | 9.31 upbm affinity estimate (log intensity, higher = more binding, comparable within an allelic series)
2 | CGGGAAGC | 9.04 upbm affinity estimate (log intensity, higher = more binding, comparable within an allelic series) | 8.99 upbm affinity estimate (log intensity, higher = more binding, comparable within an allelic series) | 9 upbm affinity estimate (log intensity, higher = more binding, comparable within an allelic series) | 9.05 upbm affinity estimate (log intensity, higher = more binding, comparable within an allelic series) | 9.01 upbm affinity estimate (log intensity, higher = more binding, comparable within an allelic series) | 8.96 upbm affinity estimate (log intensity, higher = more binding, comparable within an allelic series) | 9.03 upbm affinity estimate (log intensity, higher = more binding, comparable within an allelic series) | 9.03 upbm affinity estimate (log intensity, higher = more binding, comparable within an allelic series) | 9.07 upbm affinity estimate (log intensity, higher = more binding, comparable within an allelic series) | 9.03 upbm affinity estimate (log intensity, higher = more binding, comparable within an allelic series) | 9.01 upbm affinity estimate (log intensity, higher = more binding, comparable within an allelic series) | 8.93 upbm affinity estimate (log intensity, higher = more binding, comparable within an allelic series) | 8.99 upbm affinity estimate (log intensity, higher = more binding, comparable within an allelic series) | –
3 | GCCCTGCC | 8.89 upbm affinity estimate (log intensity, higher = more binding, comparable within an allelic series) | 8.78 upbm affinity estimate (log intensity, higher = more binding, comparable within an allelic series) | 8.91 upbm affinity estimate (log intensity, higher = more binding, comparable within an allelic series) | 8.91 upbm affinity estimate (log intensity, higher = more binding, comparable within an allelic series) | 8.87 upbm affinity estimate (log intensity, higher = more binding, comparable within an allelic series) | 8.9 upbm affinity estimate (log intensity, higher = more binding, comparable within an allelic series) | 8.84 upbm affinity estimate (log intensity, higher = more binding, comparable within an allelic series) | 8.91 upbm affinity estimate (log intensity, higher = more binding, comparable within an allelic series) | 9.01 upbm affinity estimate (log intensity, higher = more binding, comparable within an allelic series) | 8.99 upbm affinity estimate (log intensity, higher = more binding, comparable within an allelic series) | 8.94 upbm affinity estimate (log intensity, higher = more binding, comparable within an allelic series) | 8.87 upbm affinity estimate (log intensity, higher = more binding, comparable within an allelic series) | 8.85 upbm affinity estimate (log intensity, higher = more binding, comparable within an allelic series) | –
4 | GGGGGCCA | 8.93 upbm affinity estimate (log intensity, higher = more binding, comparable within an allelic series) | 8.85 upbm affinity estimate (log intensity, higher = more binding, comparable within an allelic series) | 8.92 upbm affinity estimate (log intensity, higher = more binding, comparable within an allelic series) | 8.83 upbm affinity estimate (log intensity, higher = more binding, comparable within an allelic series) | 9.04 upbm affinity estimate (log intensity, higher = more binding, comparable within an allelic series) | 9.04 upbm affinity estimate (log intensity, higher = more binding, comparable within an allelic series) | 8.87 upbm affinity estimate (log intensity, higher = more binding, comparable within an allelic series) | 8.92 upbm affinity estimate (log intensity, higher = more binding, comparable within an allelic series) | 9.03 upbm affinity estimate (log intensity, higher = more binding, comparable within an allelic series) | 9.09 upbm affinity estimate (log intensity, higher = more binding, comparable within an allelic series) | 9.02 upbm affinity estimate (log intensity, higher = more binding, comparable within an allelic series) | 9.03 upbm affinity estimate (log intensity, higher = more binding, comparable within an allelic series) | 9.05 upbm affinity estimate (log intensity, higher = more binding, comparable within an allelic series) | –
5 | GTCCGGAC | 9.13 upbm affinity estimate (log intensity, higher = more binding, comparable within an allelic series) | 8.97 upbm affinity estimate (log intensity, higher = more binding, comparable within an allelic series) | 8.97 upbm affinity estimate (log intensity, higher = more binding, comparable within an allelic series) | 9.02 upbm affinity estimate (log intensity, higher = more binding, comparable within an allelic series) | 9.09 upbm affinity estimate (log intensity, higher = more binding, comparable within an allelic series) | 9.15 upbm affinity estimate (log intensity, higher = more binding, comparable within an allelic series) | 9.08 upbm affinity estimate (log intensity, higher = more binding, comparable within an allelic series) | 9.27 upbm affinity estimate (log intensity, higher = more binding, comparable within an allelic series) | 9.2 upbm affinity estimate (log intensity, higher = more binding, comparable within an allelic series) | 9.14 upbm affinity estimate (log intensity, higher = more binding, comparable within an allelic series) | 9.17 upbm affinity estimate (log intensity, higher = more binding, comparable within an allelic series) | 9.13 upbm affinity estimate (log intensity, higher = more binding, comparable within an allelic series) | 9.13 upbm affinity estimate (log intensity, higher = more binding, comparable within an allelic series) | 9.89 upbm affinity estimate (log intensity, higher = more binding, comparable within an allelic series)
6 | CGCGTGGC | 9.04 upbm affinity estimate (log intensity, higher = more binding, comparable within an allelic series) | 8.85 upbm affinity estimate (log intensity, higher = more binding, comparable within an allelic series) | 9.07 upbm affinity estimate (log intensity, higher = more binding, comparable within an allelic series) | 8.86 upbm affinity estimate (log intensity, higher = more binding, comparable within an allelic series) | 8.92 upbm affinity estimate (log intensity, higher = more binding, comparable within an allelic series) | 8.96 upbm affinity estimate (log intensity, higher = more binding, comparable within an allelic series) | 8.93 upbm affinity estimate (log intensity, higher = more binding, comparable within an allelic series) | 9 upbm affinity estimate (log intensity, higher = more binding, comparable within an allelic series) | 9.1 upbm affinity estimate (log intensity, higher = more binding, comparable within an allelic series) | 8.98 upbm affinity estimate (log intensity, higher = more binding, comparable within an allelic series) | 8.96 upbm affinity estimate (log intensity, higher = more binding, comparable within an allelic series) | 8.97 upbm affinity estimate (log intensity, higher = more binding, comparable within an allelic series) | 9.02 upbm affinity estimate (log intensity, higher = more binding, comparable within an allelic series) | –
7 | CCCCGGGG | 9.12 upbm affinity estimate (log intensity, higher = more binding, comparable within an allelic series) | 8.92 upbm affinity estimate (log intensity, higher = more binding, comparable within an allelic series) | 9.16 upbm affinity estimate (log intensity, higher = more binding, comparable within an allelic series) | 8.88 upbm affinity estimate (log intensity, higher = more binding, comparable within an allelic series) | 9.05 upbm affinity estimate (log intensity, higher = more binding, comparable within an allelic series) | 9.06 upbm affinity estimate (log intensity, higher = more binding, comparable within an allelic series) | 8.94 upbm affinity estimate (log intensity, higher = more binding, comparable within an allelic series) | 9.11 upbm affinity estimate (log intensity, higher = more binding, comparable within an allelic series) | 9.14 upbm affinity estimate (log intensity, higher = more binding, comparable within an allelic series) | 9.14 upbm affinity estimate (log intensity, higher = more binding, comparable within an allelic series) | 9.05 upbm affinity estimate (log intensity, higher = more binding, comparable within an allelic series) | 9.11 upbm affinity estimate (log intensity, higher = more binding, comparable within an allelic series) | 9.08 upbm affinity estimate (log intensity, higher = more binding, comparable within an allelic series) | –
8 | CGGGCCCC | 8.63 upbm affinity estimate (log intensity, higher = more binding, comparable within an allelic series) | 8.6 upbm affinity estimate (log intensity, higher = more binding, comparable within an allelic series) | 8.71 upbm affinity estimate (log intensity, higher = more binding, comparable within an allelic series) | 8.8 upbm affinity estimate (log intensity, higher = more binding, comparable within an allelic series) | 8.68 upbm affinity estimate (log intensity, higher = more binding, comparable within an allelic series) | 8.6 upbm affinity estimate (log intensity, higher = more binding, comparable within an allelic series) | 8.75 upbm affinity estimate (log intensity, higher = more binding, comparable within an allelic series) | 8.71 upbm affinity estimate (log intensity, higher = more binding, comparable within an allelic series) | 8.68 upbm affinity estimate (log intensity, higher = more binding, comparable within an allelic series) | 8.73 upbm affinity estimate (log intensity, higher = more binding, comparable within an allelic series) | 8.59 upbm affinity estimate (log intensity, higher = more binding, comparable within an allelic series) | 8.64 upbm affinity estimate (log intensity, higher = more binding, comparable within an allelic series) | 8.66 upbm affinity estimate (log intensity, higher = more binding, comparable within an allelic series) | –
9 | GTATCATA | 11.5 upbm affinity estimate (log intensity, higher = more binding, comparable within an allelic series) | 10.5 upbm affinity estimate (log intensity, higher = more binding, comparable within an allelic series) | 11.5 upbm affinity estimate (log intensity, higher = more binding, comparable within an allelic series) | 9.93 upbm affinity estimate (log intensity, higher = more binding, comparable within an allelic series) | 10.8 upbm affinity estimate (log intensity, higher = more binding, comparable within an allelic series) | 11.2 upbm affinity estimate (log intensity, higher = more binding, comparable within an allelic series) | 10.6 upbm affinity estimate (log intensity, higher = more binding, comparable within an allelic series) | 11.5 upbm affinity estimate (log intensity, higher = more binding, comparable within an allelic series) | 11.3 upbm affinity estimate (log intensity, higher = more binding, comparable within an allelic series) | 11.4 upbm affinity estimate (log intensity, higher = more binding, comparable within an allelic series) | 11.3 upbm affinity estimate (log intensity, higher = more binding, comparable within an allelic series) | 11.2 upbm affinity estimate (log intensity, higher = more binding, comparable within an allelic series) | 11.3 upbm affinity estimate (log intensity, higher = more binding, comparable within an allelic series) | –
